36 molecules from PubChem BioAssay can be followed below.

SMILES strings stand for the structures.

The test deals with Streptavidin (Streptomyces avidinii) (UniProt P22629). The experiment in a line: streptavidin binders on small-molecule microarray, primary screen, artefact control for SMM compound annotation, biophysical, 635/667 nm fluorescence (AID 1147).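 Also: signal reflects streptavidin binding to arrayed compounds as a control protein.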 As to conditions: streptavidin binding, higher = more signal.
Sequence of Streptavidin (Streptomyces avidinii) (P22629 whole entry, looked up): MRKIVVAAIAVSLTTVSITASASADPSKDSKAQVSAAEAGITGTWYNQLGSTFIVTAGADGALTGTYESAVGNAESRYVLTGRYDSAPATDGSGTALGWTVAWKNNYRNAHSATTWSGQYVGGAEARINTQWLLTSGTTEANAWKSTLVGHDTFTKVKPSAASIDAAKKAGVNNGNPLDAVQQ
Consider `CC(C)[C@@H](OCc1ccccc1)[C@H](C)C=NOC[C@@H](O)COCc1ccco1`, for which the composite z-score is -2.14.
`CC(C)(C)N1C(=O)[C@H]2[C@H]3[C@H](O)C=CC(=O)[C@@H]3CC[C@H]2C1=O` had a composite z-score of 0.4.
As to `CCOC(=O)[C@H](CC(C)C)NC(=O)CCC1CC(OC(=O)NCc2cccc3ccccc23)CC2(CCCC(COC(=O)NCCOC)O2)O1` (stereo partly specified), the composite z-score was found to be 0.0772.
As for `Cc1ccc(S(=O)(=O)n2c3ccccc3c3nnc(C(=O)c4ccccc4)nc32)cc1`, the figure is -0.237; as for `CCN1C(=O)[C@H]2[C@H]3[C@H](O)[C@H](O)CC(=NOC[C@H]4O[C@H](c5ccccc5)C=C[C@@H]4Oc4ccc(OC)cc4)[C@@H]3CC[C@H]2C1=O`, 0.29.
`Cc1cc2c(c(=O)o1)[C@@H](O)[C@H]1O[C@H]1C2=O`: the composite z-score was found to be 0.361.
For `C#CCCCON=C1C[C@@H](O)[C@@H](O)[C@@H]2[C@@H]3C(=O)N(c4cccc(Oc5ccccc5)c4)C(=O)[C@@H]3CC[C@H]12`, the composite z-score was -0.77.
With `CC(CCN1CCc2nc(-c3ccccc3)c(-c3ccccc3)cc2C1)=NOC[C@@H](O)[C@H]1O[C@@H]2OC(C)(C)O[C@@H]2[C@H]1O`, the composite z-score was 0.687.
As for `CC(CCN1CCc2nc(-c3ccccc3)c(-c3ccccc3)cc2C1)=NOC[C@@H](O)COCc1ccco1`, the figure is 0.526; as for `CSCC[C@@H]1NC(=O)CC=C[C@@H](C)COC(=O)[C@@H](C)COC1=O`, -1.03; as for `CC(=O)Nc1ccc([C@@H]2N[C@H](C(=O)O)CC[C@H]2C)cc1`, -0.0013.
As for `C#CCCCON=C1[C@H]2CCn3c(=O)n(-c4ccccc4)c(=O)n3[C@H]2[C@H](O)[C@@H]2O[C@H]12`, the figure is -0.126; as for `COC(=O)[C@@H]1CC[C@H](C)[C@@H](c2ccc(C)cc2)N1C(=O)c1ccc(C=NOC[C@@H](C)[C@H](OCc2ccccc2)C(C)C)cc1`, 0.409.
As for `CCOC(=O)[C@H](Cc1ccccc1)NC(=O)CCC1CC(OC(=O)NCc2cccc3ccccc23)CC2(CCCC(COC(=O)NCCC(C)C)O2)O1` (stereo partly specified), the figure is 1.8; as for `C=CC[C@@H]1C=C[C@H](ON=C2[C@H]3CCn4c(=O)n(-c5ccccc5)c(=O)n4[C@H]3[C@H](O)[C@@H]3O[C@H]23)[C@@H](CO)O1`, 0.43.
In turn, `CCOC(=O)[C@H](CC(C)C)NC(=O)CCC1CC(OC(=O)NCc2cccc3ccccc23)CC2(CCCC(COC(=O)NCCOc3ccccc3)O2)O1` (stereo partly specified) displayed a composite z-score of 0.628.
Turning to `C[C@@H](c1ccccc1)N1C(=O)[C@H]2[C@H]3[C@H](O)[C@H](O)CC(=NOCc4ccccc4)[C@H]3CC[C@H]2C1=O`, the composite z-score is 0.587.
`CCCNC(=O)OC[C@H]1O[C@H](CCON=C(C)CCN2CCc3nc(CC)c(CC)cc3C2)C=C[C@@H]1Oc1ccc(OC)cc1` gave a composite z-score of 0.333.
Molecule `CCCNC(=O)OC[C@H]1O[C@H](CCON=C(C)C)C=C[C@@H]1Oc1ccc(OC)cc1` yielded a composite z-score of 0.102.
As for `CC(=O)O[C@H]1C2=CO[C@H](C)[C@H]3[C@H]4C5=C([C@H](O)[C@H]6O[C@H]6C5=O)[C@H](OC4C)[C@@]23C(=O)[C@@H]2O[C@@H]21` (stereo partly specified), the figure is -0.458; as for `C=CC[C@@H]1C=C[C@H](ON=C[C@@H](C)[C@H](OCc2ccccc2)C(C)C)[C@@H](CO)O1`, -1.32.
The figure for `COC(=O)CC=C[C@@H](C)[C@@H](C=NOC(C)CN1CCCc2nc(C)c(C)cc21)OC` (stereo partly specified) is 1.21.
For `CC(CCN1CCCCc2nc(C)c(C)cc21)=NOC[C@@H](C)[C@H](OCc1ccccc1)C(C)C`, the composite z-score is -2.45.
As for `CON=C(C)CCC(=O)OC[C@H]1O[C@H](c2ccccc2)C=C[C@@H]1Oc1ccc(OC)cc1`, the figure is 0.0584; as for `CON=CC[C@@H]1C=C[C@H](OC(C)=O)[C@@H](COC(C)=O)O1`, -0.0091.
The figure for `Cn1c(=O)n2n(c1=O)[C@H]1[C@H](O)[C@@H]3O[C@@H]3C(=O)[C@H]1CC2` is 0.924; for `COc1ccc(COC(=O)NN=C2C[C@@H](O)[C@@H](O)[C@@H]3[C@@H]4C(=O)N(Cc5ccccc5)C(=O)[C@@H]4CC[C@H]23)cc1` it is 0.273; for `C#CCCCON=C1C[C@@H](O)[C@@H](O)[C@@H]2[C@@H]3C(=O)N(C(C)(C)C)C(=O)[C@@H]3CC[C@@H]12` it is 0.0462.
The figure for `C[C@@H](c1ccccc1)N1C(=O)[C@H]2[C@H]3[C@H](O)[C@H](O)CC(=NO[C@@H]4O[C@H](CO)[C@@H](O)[C@H](O)[C@H]4O)[C@H]3CC[C@H]2C1=O` is 0.152; for `CCOC(=O)CCN1C(=O)[C@H]2[C@H]3[C@H](O)[C@H](O)CC(=NOCc4ccccc4)[C@H]3CC[C@H]2C1=O` it is 0.758.
The molecule `CO[C@H]1COC(=O)[C@@H](C)COC(=O)[C@H](COCc2ccccc2)NC(=O)CC=C[C@H]1C` registered a composite z-score of -0.807.
As for `COc1cccc([C@H]2Oc3ccc(OC)cc3C(=NO[C@@H]3O[C@H](COC(C)=O)[C@@H](OC(C)=O)[C@H](OC(C)=O)[C@H]3OC(C)=O)[C@@H]2O)c1`, the figure is -0.0198.
As for `CCOC(=O)[C@H](CC(C)C)NC(=O)CCC1CC(OC(=O)NCc2ccc3c(c2)OCO3)CC2(CCCC(COC(=O)NCc3cccc(C(F)(F)F)c3)O2)O1` (stereo partly specified), the figure is -0.113; as for `CCN1C(=O)[C@H]2[C@H]3[C@H](O)[C@H](O)CC(=NOCC(C)C)[C@@H]3CC[C@H]2C1=O`, 0.017.
`COC(=O)[C@H](C)NC(=O)CCC1CC(OC(=O)NCCc2ccc(F)cc2)CC2(CCCC(COC(=O)NCCC(C)C)O2)O1` (stereo partly specified) displayed a composite z-score of 0.0943.
`C=CC[C@@H]1C=C[C@H](ON=C(C)CCN2CCc3nc(-c4ccccc4)c(-c4ccccc4)cc3C2)[C@@H](CO)O1` yielded a composite z-score of 0.313.
